Values without a mark were called inactive. Records with an inconclusive call do not appear. Where a call stands in place of a potency, no number is given. Activity calls are given as the source filed them. Unless noted, calls come from the whole dose curve.
Key:
[1] = Nuclear factor erythroid 2-related factor 2/antioxidant responsive element (Nrf2/ARE) small molecule agonists: qHTS cell viability counter screen in human keratinocytes (AID 1919968; active = well fitted curve in the direction sought with a large enough effect in the repeat runs; an effect the other way counts as inactive or inconclusive; note: nearly all actives have a fitted effect of over 55% in size; note: potency is the fitted concentration of half-maximal effect)
Summary of the method: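 Seed 1,500 KeratinoSens cells per well, then incubate 5 h at 37 C/5% CO2. Add compounds in DMSO and incubate 23 h. Add CellTiter-Fluor, wait 1 h and read fluorescence.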

[2] = Nuclear factor erythroid 2-related factor 2/antioxidant responsive element (Nrf2/ARE) small molecule agonists: luciferase reporter gene qHTS assay in human keratinocytes (AID 1919969); note: nearly all actives have a fitted effect of over 35% in size; note: potency is the fitted concentration of half-maximal effect
[3] = molecular target: Gonadotropin-releasing hormone receptor (Homo sapiens) (UniProt P30968); assay: Human gonadotropin-releasing hormone receptor (GnRHR) small molecule agonists, calcium flux assay in GnRHR-HEK293 cells (AID 1920063); note: nearly all actives have a fitted effect of over 35% in size; note: potency is the fitted concentration of half-maximal effect
Chain of Gonadotropin-releasing hormone receptor (Homo sapiens) (P30968 whole entry, looked up): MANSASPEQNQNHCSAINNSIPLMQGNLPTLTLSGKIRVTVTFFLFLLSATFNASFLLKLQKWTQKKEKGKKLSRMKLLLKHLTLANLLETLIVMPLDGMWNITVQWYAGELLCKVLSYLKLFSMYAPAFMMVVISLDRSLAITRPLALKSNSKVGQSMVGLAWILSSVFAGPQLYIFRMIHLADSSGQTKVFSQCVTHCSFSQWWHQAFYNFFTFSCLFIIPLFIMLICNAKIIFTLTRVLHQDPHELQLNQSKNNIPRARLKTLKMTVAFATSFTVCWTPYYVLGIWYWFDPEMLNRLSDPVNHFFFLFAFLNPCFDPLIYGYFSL
Summary of the method: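 Cells: HEK293 stably expressing human GnRHR. Steps: overnight (18 h) culture, 1 h calcium dye loading at 37 C, compound addition, kinetic fluorescence read at 480/540 nm. Each compound tested at 15 concentrations in triplicate.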

[4] = molecular target: KiSS-1 receptor (Homo sapiens) (UniProt Q969F8); assay: Human kisspeptin (KISS1R) small molecule agonists, calcium flux assay in KISS1R-HEK293 cells (AID 1920064; active = well fitted curve in the direction sought with a large enough effect in the repeat runs; an effect the other way counts as inactive or inconclusive)
Chain of KiSS-1 receptor (Homo sapiens) (Q969F8 whole entry, looked up): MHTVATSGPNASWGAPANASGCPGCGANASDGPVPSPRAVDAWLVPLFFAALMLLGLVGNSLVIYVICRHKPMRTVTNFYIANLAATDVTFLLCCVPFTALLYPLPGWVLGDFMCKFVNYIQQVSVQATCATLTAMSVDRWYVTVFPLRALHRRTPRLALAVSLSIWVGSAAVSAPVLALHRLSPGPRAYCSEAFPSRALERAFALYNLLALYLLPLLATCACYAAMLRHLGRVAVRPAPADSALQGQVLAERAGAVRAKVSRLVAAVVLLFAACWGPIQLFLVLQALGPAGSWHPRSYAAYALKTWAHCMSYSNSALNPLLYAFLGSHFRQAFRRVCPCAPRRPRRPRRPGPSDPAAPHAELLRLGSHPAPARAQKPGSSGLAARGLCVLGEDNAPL
Summary of the method: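 Cells plated and incubated 18 h; dye added, 1 h at 37 C; compounds in DMSO pinned in; signal read at 480/540 nm every second for 3 min. Each compound tested at 15 concentrations in triplicate.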

[5] = G protein-coupled receptor (GPCR) small molecule agonists, calcium flux assay: HEK293 wild type cell line counter screen (AID 1920065)
Summary of the method: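 Counter-screen of the Tox21 10K library for non-specific calcium release: dye-loaded cells received compounds in DMSO and were monitored by kinetic fluorescence (480/540 nm, 3 min). Fifteen concentrations, run in triplicate.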

[6] = p53 small molecule agonists, cell-based qHTS assay with human liver microsomes (AID 1963577);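 note: p53 response element beta-lactamase reporter cells with liver microsomes plus NADPH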
Summary of the method: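 p53RE-bla cells; 5 h settle, 37 C/5% CO2; cpd + HLM 0.5 mg/mL + NADPH 0.5 mg/mL (final); 16 h 37 C; LiveBLAzer 2 h RT dark; fluorescence readout.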

[7] = p53 small molecule agonists, cell-based qHTS assay with rat liver microsomes (AID 1963578)
Summary of the method: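 Rat liver microsome activation: microsomes 0.5 mg/mL, NADPH 0.5 mg/mL final; p53RE-bla cells, 16 h 37 C; LiveBLAzer readout, 2 h RT dark.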

[8] = p53 small molecule agonists, cell-based qHTS assay with human liver microsomes: qHTS cell viability counter screen (AID 1963579); note: nearly all actives have a fitted effect of over 45% in size; note: potency is the fitted concentration of half-maximal effect
Summary of the method: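 Luminescent CellTiter-Glo read-out, 30 min at room temperature, gauged cytotoxicity in p53RE-bla cells exposed 16 h at 37 C to DMSO-dissolved compounds with metabolic activation by human liver microsomes and NADPH, each 0.5 mg/mL final.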

[9] = p53 small molecule agonists, cell-based qHTS assay with rat liver microsomes: qHTS cell viability counter screen (AID 1963580); note: nearly all actives have a fitted effect of over 45% in size; note: potency is the fitted concentration of half-maximal effect
Summary of the method: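 p53RE-bla HCT-116 cells (4,000/well) rested 5 h at 37 C, then given Tox21 compounds in DMSO with rat liver microsomes (0.5 mg/mL final) plus NADPH (0.5 mg/mL final) for 16 h at 37 C. Viability read by CellTiter-Glo luminescence after 30 min at room temperature.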

[10] = p53 small molecule agonists, cell-based qHTS assay: qHTS cell viability counter screen (AID 1963581); note: nearly all actives have a fitted effect of over 45% in size; note: potency is the fitted concentration of half-maximal effect
Summary of the method: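 Cells: HCT-116 with p53 response element-driven beta-lactamase. Treatment: 16 h, 37 C, compounds in DMSO. Read: CellTiter-Glo luminescence after 30 min RT.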

[11] = p53 small molecule agonists, cell-based qHTS assay (AID 1963582; active = well fitted activation curve with a large enough effect in the signal ratio in the repeat runs, not every such curve was filed as active; the % refers to the signal ratio)
Summary of the method: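 Quantitative HTS in p53RE-bla cells: after a 5 h settling period, compounds delivered in DMSO were left on cells for 16 h at 37 C, and reporter induction was measured as fluorescence following 2 h substrate loading.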

[12] = molecular target: 5-hydroxytryptamine receptor 2A (Homo sapiens) (UniProt P28223); assay: 5-hydroxytryptamine receptor 2A (HTR2A) small molecule antagonists, cell-based qHTS assay (AID 1963586); note: nearly all actives have a fitted effect of over 45% in size
Chain of 5-hydroxytryptamine receptor 2A (Homo sapiens) (P28223 whole entry, looked up): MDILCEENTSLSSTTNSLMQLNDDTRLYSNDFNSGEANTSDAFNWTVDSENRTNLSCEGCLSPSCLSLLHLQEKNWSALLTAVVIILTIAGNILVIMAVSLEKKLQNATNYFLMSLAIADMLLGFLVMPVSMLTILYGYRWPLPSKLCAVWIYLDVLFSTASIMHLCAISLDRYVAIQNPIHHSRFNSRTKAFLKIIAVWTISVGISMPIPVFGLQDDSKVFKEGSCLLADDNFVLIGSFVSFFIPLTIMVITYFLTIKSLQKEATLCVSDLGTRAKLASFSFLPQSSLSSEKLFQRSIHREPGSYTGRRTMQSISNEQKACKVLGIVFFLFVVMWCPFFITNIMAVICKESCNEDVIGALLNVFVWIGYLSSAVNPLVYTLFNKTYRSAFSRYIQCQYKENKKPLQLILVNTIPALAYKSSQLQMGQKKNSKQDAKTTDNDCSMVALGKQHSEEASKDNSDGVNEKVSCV
Summary of the method: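 Antagonist-mode intracellular calcium assay: DOI (4 nM) added after 5 min compound pre-incubation at room temperature to dye-loaded HTR2A-CHO cells. Fluorescence followed for 3 min, sampled every second.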

[13] = molecular target: 5-hydroxytryptamine receptor 2A (Homo sapiens) (UniProt P28223); assay: 5-hydroxytryptamine receptor 2A (HTR2A) small molecule agonists, cell-based qHTS assay (AID 1963587); note: nearly all actives have a fitted effect of over 30% in size; note: potency is the fitted concentration of half-maximal effect
Summary of the method: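 HTR2A-CHO cells, plated 18 h at 37 C/5% CO2, dye-loaded 1 h at 37 C; compounds in DMSO added by pin tool (agonist mode). Intracellular calcium flux read as kinetic fluorescence on FDSS over 2 min at 1 s intervals.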

[14] = molecular target: Muscarinic acetylcholine receptor M1 (Homo sapiens) (UniProt P11229); assay: Cholinergic receptor muscarinic 1 (CHRM1) small molecule agonists, cell-based qHTS assay (AID 1963589); note: nearly all actives have a fitted effect of over 35% in size
Chain of Muscarinic acetylcholine receptor M1 (Homo sapiens) (P11229 whole entry, looked up): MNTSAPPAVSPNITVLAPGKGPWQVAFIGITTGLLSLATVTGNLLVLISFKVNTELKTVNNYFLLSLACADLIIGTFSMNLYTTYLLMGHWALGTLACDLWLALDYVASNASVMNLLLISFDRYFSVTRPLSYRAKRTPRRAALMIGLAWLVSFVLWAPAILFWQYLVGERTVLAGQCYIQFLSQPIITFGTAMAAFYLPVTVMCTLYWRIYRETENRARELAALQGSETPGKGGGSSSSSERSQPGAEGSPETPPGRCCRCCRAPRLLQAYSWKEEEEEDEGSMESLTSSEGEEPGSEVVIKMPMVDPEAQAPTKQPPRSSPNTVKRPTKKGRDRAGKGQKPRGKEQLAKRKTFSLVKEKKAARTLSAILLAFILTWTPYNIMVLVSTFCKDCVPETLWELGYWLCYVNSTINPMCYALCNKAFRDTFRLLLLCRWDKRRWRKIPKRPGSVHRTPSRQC
Summary of the method: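 Agonist-mode qHTS in CHO cells stably carrying human muscarinic M1. Intracellular calcium is tracked by fluorescence every second after compound transfer; each compound runs at 15 concentrations in three independent runs.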

[15] = cAMP Responsive Elements (CRE) small molecule antagonists, cell-based qHTS assay (AID 1963591; active = well fitted inhibition curve with a large enough effect in the signal ratio in the repeat runs, not every such curve was filed as active; the % refers to the signal ratio)
Summary of the method: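 Antagonist mode: test compounds are co-incubated with the adenylyl cyclase activator NKH477 (0.25 uM final) on CRE-bla HEK293T cells for 3 h at 37 °C, followed by LiveBLAzer substrate loading.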

[16] = molecular target: Beta-2 adrenergic receptor (Homo sapiens) (UniProt P07550); assay: Adrenergic beta2 receptor (ADRB2) small molecule antagonists, cell-based qHTS assay (AID 1963592); note: series mostly up to about 92 µM; nearly all actives have a fitted effect of over 50% in size
Chain of Beta-2 adrenergic receptor (Homo sapiens) (P07550 whole entry, looked up): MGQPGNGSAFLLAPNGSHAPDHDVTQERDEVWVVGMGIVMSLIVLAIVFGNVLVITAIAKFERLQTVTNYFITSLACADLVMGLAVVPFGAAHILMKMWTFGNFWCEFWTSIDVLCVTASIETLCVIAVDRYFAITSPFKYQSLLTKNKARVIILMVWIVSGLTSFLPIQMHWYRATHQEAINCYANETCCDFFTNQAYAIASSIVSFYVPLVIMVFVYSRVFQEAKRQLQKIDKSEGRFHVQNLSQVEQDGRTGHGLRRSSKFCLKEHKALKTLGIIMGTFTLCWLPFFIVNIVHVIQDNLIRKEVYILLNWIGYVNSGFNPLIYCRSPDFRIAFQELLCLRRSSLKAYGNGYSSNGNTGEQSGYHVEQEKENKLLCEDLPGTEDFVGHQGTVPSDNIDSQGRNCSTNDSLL
Summary of the method: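 Cells (CHO, stable ADRB2 overexpression) incubated 18-20hr at 37C; compounds added from DMSO; agonist mix (1nM isoproterenol, 100uM IBMX, 25uM Ro-20-1724) added; 0.5hr RT; d2-cAMP and anti-cAMP-cryptate added; 1hr RT; 665/615 nm read.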

[17] = molecular target: D(2) dopamine receptor (Homo sapiens) (UniProt P14416); assay: Dopamine D2 receptor (DRD2) small molecule antagonists, cell-based qHTS assay (AID 1963595; active = well fitted inhibition curve with a large enough effect in the signal ratio in the repeat runs, with a control signal flat; the % refers to the signal ratio; note: potency is the fitted concentration of half-maximal effect)
Chain of D(2) dopamine receptor (Homo sapiens) (P14416 whole entry, looked up): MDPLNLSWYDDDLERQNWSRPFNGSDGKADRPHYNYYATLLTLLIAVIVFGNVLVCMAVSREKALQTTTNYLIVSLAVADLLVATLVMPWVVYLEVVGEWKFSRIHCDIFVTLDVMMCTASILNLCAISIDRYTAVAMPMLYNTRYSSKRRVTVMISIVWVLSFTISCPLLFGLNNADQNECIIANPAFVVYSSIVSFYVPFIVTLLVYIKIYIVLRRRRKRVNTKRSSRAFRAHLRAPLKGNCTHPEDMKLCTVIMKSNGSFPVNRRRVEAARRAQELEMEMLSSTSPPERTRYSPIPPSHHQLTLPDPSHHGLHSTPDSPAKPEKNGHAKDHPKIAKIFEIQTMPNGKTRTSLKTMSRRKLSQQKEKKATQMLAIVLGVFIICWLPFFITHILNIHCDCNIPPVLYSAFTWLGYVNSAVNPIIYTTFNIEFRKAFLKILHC
Summary of the method: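 In this cell-based antagonist screen, compounds act for 10 min at room temperature before a 30 min challenge with 12 nM quinpirole and 200 nM NKH477. cAMP is quantified by HTRF competition in DRD2-HEK293 cells containing 0.1 mM Ro20-1724.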

[18] = molecular target: Muscarinic acetylcholine receptor M1 (Homo sapiens) (UniProt P11229); assay: Cholinergic receptor muscarinic 1 (CHRM1) small molecule antagonists, cell-based qHTS assay (AID 1963588); note: nearly all actives have a fitted effect of over 40% in size
Summary of the method: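 CHRM1-CHO calcium-flux assay, antagonist mode. Cells were seeded 18 h, dye-loaded 1 h at 37 C and given compound for 5 min at RT, then acetylcholine was added at 50nM. FDSS fluorescence was read 3 min; 15 concentrations, three runs.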

[19] = cAMP Responsive Elements (CRE) small molecule agonists, cell-based qHTS assay (AID 1963590)
Summary of the method: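 Agonist mode qHTS in CRE-bla HEK 293T cells: compounds dosed from DMSO for 3 h at 37 C/5% CO2, followed by LiveBLAzer B/G FRET substrate for 2 h at room temperature.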

[20] = molecular target: D(2) dopamine receptor (Homo sapiens) (UniProt P14416); assay: Dopamine D2 receptor (DRD2) small molecule agonists, cell-based qHTS assay (AID 1963594); note: nearly all actives have a fitted effect of over 35% in size
Summary of the method: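 HEK293 cells stably expressing DRD2 were cultured 24 h at 37 C, then given Ro20-1724 (0.1 mM final) and compounds for 10 min at room temperature. NKH477 (200nM) was then added for 30 min. cAMP was read by HTRF.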

| Structure (SMILES) | Potency [1] | Potency [2] | Potency [3] | Potency [4] | Potency [5] | Potency [6] | Potency [7] | Potency [8] | Potency [9] | Potency [10] | Potency [11] | Potency [12] | Potency [13] | Potency [14] | Potency [15] | Potency [16] | Potency [17] | Potency [18] | Potency [19] | Potency [20] |
| --- | --- | --- | --- | --- | --- | --- | --- | --- | --- | --- | --- | --- | --- | --- | --- | --- | --- | --- | --- | --- |
| CC(Cc1ccccc1)NCCn1cnc2c1c(=O)n(C)c(=O)n2C (stereo not drawn) | inactive | inactive | inactive | inactive | inactive | inactive | inactive | inactive | inactive | inactive | inactive | inactive | inactive | inactive | inactive | inactive | inactive |  |  |  |
| COC(N)=O | inactive | inactive | inactive | inactive | inactive | inactive | inactive | inactive | inactive | inactive | inactive | inactive | inactive | inactive |  | inactive |  | inactive |  |  |
| N#Cc1ccc(N(CC(N)=O)CC(F)(F)F)cc1C(F)(F)F | inactive | inactive | inactive | inactive | inactive | inactive | inactive | inactive | inactive | inactive | inactive | inactive | inactive | inactive | inactive | inactive | inactive |  | inactive |  |
| CCN(CC)CCOC(=O)C(O)(c1ccccc1)c1ccccc1 | inactive | inactive | inactive | inactive | inactive | inactive | inactive | inactive | inactive | inactive | inactive |  | 1340 nM (active) |  | inactive | inactive | inactive |  | inactive | inactive |
| CCC1(c2ccccc2)C(=O)NC(=O)NC1=O | inactive | inactive | inactive | inactive | inactive | inactive | inactive | inactive | inactive | inactive | inactive |  |  |  | inactive | inactive | inactive |  | inactive | inactive |
| [F][Sn]([c]1ccccc1)([c]1ccccc1)[c]1ccccc1 | 864 nM (active) | 545 nM (active) | 34700 nM (active) | inactive | inactive | inactive | inactive | 2290 nM (active) | 11500 nM (active) | 2890 nM (active) |  | inactive | 30900 nM (active) |  |  |  | 2730 nM (active) |  |  | inactive |
| C[N+]1(C)[C@@H]2CC[C@H]1CC(OC(=O)C(CO)c1ccccc1)C2 (stereo partly drawn) | inactive | inactive | inactive | inactive | inactive | inactive | inactive | inactive | inactive | inactive |  | inactive | inactive | inactive | inactive | inactive | inactive |  | inactive | inactive |
| Clc1cccc(N2CCNCC2)c1 | inactive | inactive | inactive | inactive | inactive | inactive | inactive | inactive | inactive | inactive | inactive |  |  | inactive | inactive |  | inactive | inactive | inactive | inactive |

Source: PubChem BioAssay (Tox21)
